Assay results reported in PubChem BioAssay (NCI).
The panel holds about 83,000 compounds, 20% with a hit somewhere; the sample as a whole holds those more often.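 48-hour exposure, single concentration, 96-well plates; percent growth endpoint where 0 means no net growth. Active: below 10.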 Active and inactive are the calls of the source.

Columns and labels:
Assay in all cases: NCI-60 one-dose screen, 48 h (100 = growth as untreated, 0 = no growth, -100 = all killed)
Settings in all cases: 10 µM unless noted
DU-145 prostate = system: DU-145 prostate
K-562 leukemia = system: K-562 leukemia
MALME-3M melanoma = system: MALME-3M melanoma
MDA-MB-231 breast = system: MDA-MB-231 breast
RXF 393 renal = system: RXF 393 renal
SF-268 CNS = system: SF-268 CNS
SF-295 CNS = system: SF-295 CNS
SF-539 CNS = system: SF-539 CNS
UACC-257 melanoma = system: UACC-257 melanoma
M14 melanoma = system: M14 melanoma
HCT-15 colon = system: HCT-15 colon
HT29 colon = system: HT29 colon
SNB-75 CNS = system: SNB-75 CNS
SNB-19 CNS = system: SNB-19 CNS
U251 CNS = system: U251 CNS
PC-3 prostate = system: PC-3 prostate
SK-MEL-5 melanoma = system: SK-MEL-5 melanoma
UACC-62 melanoma = system: UACC-62 melanoma
LOX IMVI melanoma = system: LOX IMVI melanoma
SK-MEL-28 melanoma = system: SK-MEL-28 melanoma

Measured: growth

O=C(c1ccc(Cl)cc1Cl)N1c2ccccc2Sc2ccccc21
inactive: DU-145 prostate 65.2% | MALME-3M melanoma 63.8% | MDA-MB-231 breast 68.8% | RXF 393 renal 70% | SF-268 CNS 50% | SF-295 CNS 53.1% | SF-539 CNS 41.8% | UACC-257 melanoma 64.3% | M14 melanoma 59.8% | HCT-15 colon 29.6% | HT29 colon 47.5% | SNB-75 CNS 59.6% | SNB-19 CNS 57.3% | U251 CNS 33.1% | PC-3 prostate 44% | SK-MEL-5 melanoma 34.6% | UACC-62 melanoma 43.1% | LOX IMVI melanoma 23.9% | SK-MEL-28 melanoma 65.4%
active: K-562 leukemia -42.2%

O=C(/C=C\c1ccco1)/C=C/c1ccco1
inactive: DU-145 prostate 106% | K-562 leukemia 111% | MALME-3M melanoma 112% | MDA-MB-231 breast 93.4% | RXF 393 renal 100% | SF-268 CNS 113% | SF-295 CNS 101% | SF-539 CNS 108% | UACC-257 melanoma 100% | M14 melanoma 105% | HCT-15 colon 105% | HT29 colon 108% | SNB-75 CNS 94.5% | SNB-19 CNS 105% | U251 CNS 104% | PC-3 prostate 95.6% | SK-MEL-5 melanoma 101% | UACC-62 melanoma 100% | LOX IMVI melanoma 96.8% | SK-MEL-28 melanoma 110%

COc1ccc(C2=NN(C(C)=O)C(c3ccc(Oc4ccnc5cc(Cl)ccc45)c(OC)c3)C2)cc1 (stereo not given)
inactive: DU-145 prostate 59.8% | K-562 leukemia 68.6% | MALME-3M melanoma 52.8% | MDA-MB-231 breast 41.9% | RXF 393 renal 23% | SF-268 CNS 76% | SF-295 CNS 49.5% | UACC-257 melanoma 70.5% | M14 melanoma 71.8% | HCT-15 colon 90.6% | HT29 colon 15.1% | SNB-75 CNS 16.1% | SNB-19 CNS 73.1% | U251 CNS 45.7% | PC-3 prostate 56% | SK-MEL-5 melanoma 65.8% | UACC-62 melanoma 54.7% | LOX IMVI melanoma 53.2% | SK-MEL-28 melanoma 35.8%
active: SF-539 CNS 2.73%

CN(C)c1ccc(/C=C/C(=O)c2ccc(Nc3nc(Nc4ccc(F)cc4)nc(Nc4ccc(Cl)cc4)n3)cc2)cc1
inactive: DU-145 prostate 84.4% | K-562 leukemia 23.7% | MALME-3M melanoma 64.3% | MDA-MB-231 breast 80.1% | RXF 393 renal 22.4% | SF-268 CNS 84.1% | SF-295 CNS 44.8% | SF-539 CNS 82.2% | UACC-257 melanoma 82.2% | M14 melanoma 54% | HCT-15 colon 57% | HT29 colon 60.7% | SNB-75 CNS 76.9% | SNB-19 CNS 92.7% | U251 CNS 67.9% | PC-3 prostate 57.2% | SK-MEL-5 melanoma 50.2% | UACC-62 melanoma 75.2% | LOX IMVI melanoma 75.6% | SK-MEL-28 melanoma 74.3%

COc1cc(C2=NN(C(C)=O)C(c3ccc(N(C)C)cc3)C2)cc(OC)c1OC (stereo not given)
inactive: DU-145 prostate 103% | K-562 leukemia 81.7% | MALME-3M melanoma 87.3% | MDA-MB-231 breast 74.1% | RXF 393 renal 103% | SF-268 CNS 105% | SF-295 CNS 95.1% | SF-539 CNS 91.5% | UACC-257 melanoma 76.7% | M14 melanoma 95% | HCT-15 colon 102% | HT29 colon 108% | SNB-75 CNS 96.2% | SNB-19 CNS 89.8% | U251 CNS 97.3% | PC-3 prostate 105% | SK-MEL-5 melanoma 91.1% | UACC-62 melanoma 87.9% | LOX IMVI melanoma 96.5% | SK-MEL-28 melanoma 106%

C=NNc1ccccc1
inactive: DU-145 prostate 100% | K-562 leukemia 75.8% | MALME-3M melanoma 126% | MDA-MB-231 breast 66.8% | RXF 393 renal 105% | SF-268 CNS 92.3% | SF-295 CNS 100% | SF-539 CNS 101% | UACC-257 melanoma 98.3% | M14 melanoma 95.3% | HCT-15 colon 87.4% | HT29 colon 108% | SNB-75 CNS 90.9% | SNB-19 CNS 93.8% | U251 CNS 88.1% | PC-3 prostate 63.8% | SK-MEL-5 melanoma 98.8% | UACC-62 melanoma 50.2% | LOX IMVI melanoma 62.8% | SK-MEL-28 melanoma 117%

Oc1c(Cl)cc(Cl)c2ccc(Cn3cc(-c4cccc(C(F)(F)F)c4)nn3)nc12
active: K-562 leukemia 5.87%
inactive: DU-145 prostate 63% | MALME-3M melanoma 75.8% | MDA-MB-231 breast 101% | RXF 393 renal 33.7% | SF-268 CNS 88.9% | SF-295 CNS 99% | SF-539 CNS 75.2% | UACC-257 melanoma 69.1% | M14 melanoma 62.4% | HCT-15 colon 40.5% | HT29 colon 89.2% | SNB-75 CNS 70% | SNB-19 CNS 95.6% | U251 CNS 93.6% | PC-3 prostate 83.1% | SK-MEL-5 melanoma 98.2% | UACC-62 melanoma 82.1% | LOX IMVI melanoma 23.7% | SK-MEL-28 melanoma 75.9%

COc1cc2oc(-c3cccc(NC(=O)c4ccc5c(c4)OCO5)c3)cc(=O)c2c(OC)c1OC
active: PC-3 prostate -12%
inactive: DU-145 prostate 52.9% | K-562 leukemia 17.4% | MALME-3M melanoma 76.4% | MDA-MB-231 breast 64.3% | RXF 393 renal 46.5% | SF-268 CNS 48.1% | SF-295 CNS 53.9% | SF-539 CNS 57% | UACC-257 melanoma 77.3% | M14 melanoma 49.3% | HCT-15 colon 32.1% | HT29 colon 29.4% | SNB-75 CNS 67.4% | SNB-19 CNS 45.6% | U251 CNS 32.5% | SK-MEL-5 melanoma 16.4% | UACC-62 melanoma 50% | LOX IMVI melanoma 39.5% | SK-MEL-28 melanoma 55.1%
